Source: PubChem BioAssay (National Center for Advancing Translational Sciences (NCATS))
Rows were chosen to be rich in hits. Some 7.3% of all compounds tested hit in one or more screens of this group.
Rab9 promoter act: qHTS Assay for Rab9 Promoter Activators | Huh7 Rab9 promoter-luciferase reporter, luminescence, 24 h | Potency, µM (series often up to 9.22 µM), most hits filed as activators | actives 2.8% (n = 320,000) | AID 485297, 2010; note: nearly all actives have a fitted effect of over 60% in size
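Cell-based reporter: Huh7 stable for Rab9 promoter-driven luciferase, plated in reduced-serum medium with 10% FBS at 1500 cells/well, compound-treated 24 h at 37 °C, luminescence read after 10 min reagent.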
ELG1 genotox: qHTS screen for small molecules that induce genotoxicity in human embryonic kidney (HEK293T) cells expressing luciferase-tagged ELG1; Potency, µM (titrated, usually from 46 µM), hits mostly activators; HEK293T ELG1-luciferase reporter, luminescence, 16 h; AID 504466, 2011; actives 1.3% (n = 330,000); note: nearly all actives have a fitted effect of over 60% in size
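16 hr compound incubation (37 °C, 5% CO2) of HEK293T cells carrying luciferase-tagged ELG1; luciferase then measured by ONE-Glo luminescence after 30 min at RT.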
FLuc modulator: qHTS profiling assay for firefly luciferase inhibitor/activator using purifed enzyme and Km concentrations of substrates (counterscreen for miR-21 project); AID 588342, 2011; actives 6.9% (n = 360,000); Luciferin 4-monooxygenase (Photinus pyralis), P08659; Potency, µM (top dose mostly 57.5 µM), hits mostly inhibitors; purified FLuc, Km substrates, luminescence inhibition; note: nearly all actives have a fitted effect of over 55% in size
Target sequence (P08659 whole entry, looked up): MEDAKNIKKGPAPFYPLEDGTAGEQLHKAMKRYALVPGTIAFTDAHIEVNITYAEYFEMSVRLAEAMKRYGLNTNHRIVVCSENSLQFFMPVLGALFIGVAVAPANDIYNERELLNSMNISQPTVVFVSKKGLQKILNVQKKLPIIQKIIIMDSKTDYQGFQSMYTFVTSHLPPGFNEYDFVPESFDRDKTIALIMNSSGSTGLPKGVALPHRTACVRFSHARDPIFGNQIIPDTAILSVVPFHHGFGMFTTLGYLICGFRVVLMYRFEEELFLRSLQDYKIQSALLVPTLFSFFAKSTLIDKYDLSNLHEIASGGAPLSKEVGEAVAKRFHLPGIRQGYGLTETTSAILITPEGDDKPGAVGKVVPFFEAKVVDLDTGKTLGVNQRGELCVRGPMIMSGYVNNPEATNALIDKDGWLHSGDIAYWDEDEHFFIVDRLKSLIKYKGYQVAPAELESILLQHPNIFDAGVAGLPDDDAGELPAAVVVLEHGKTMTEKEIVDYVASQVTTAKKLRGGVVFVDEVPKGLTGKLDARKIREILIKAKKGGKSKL
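Purified P. pyralis luciferase, 10 nM final, with Km-level 10 uM D-luciferin and 10 uM ATP in 50 mM Tris acetate pH 7.5, 10 mM Mg acetate, 0.01% Tween-20, 0.05% BSA; 6-point qHTS titration about 60 µM downward; luminescence read.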
NPC1 promoter act: qHTS Assay for NPC1 Promoter Activators; Potency, µM (top dose mostly 9.22 µM), hits mostly activators; actives 2.4% (n = 320,000); AID 485313, 2010; Huh7 NPC1 promoter luciferase reporter, 24 h; note: nearly all actives have a fitted effect of over 60% in size
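Readout is luciferase luminescence, reflecting NPC1 promoter activation in stably transfected Huh7 cells after 24 h compound exposure at 37 °C in reduced-serum medium with 10% FBS.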
SMN2 splice enh: qHTS Assay for Enhancers of SMN2 Splice Variant Expression | actives 2.8% (n = 210,000) | Potency, µM (top dose mostly 46.1 µM), usual class: activators | HEK293 SMN2-luciferase splicing reporter, luminescence, 30-36 h | AID 1458, 2008; note: nearly all actives have a fitted effect of over 55% in size
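qHTS luciferase splicing reporter: luminescence rises when SMN2 exon 7 is included in transfected HEK293 cells. Compound exposure lasted 30-36 h at 37C, with 4.5 mM final sodium butyrate as control, followed by a ONE-Glo read.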
uPA generation: qHTS for Inhibitors of Cell Surface uPA Generation | Potency, µM (top dose mostly 38.3 µM), usual class: inhibitors | AID 540303, 2011 | cell surface uPA generation assay, qHTS | actives 0.31% (n = 330,000); active = well fitted inhibition curve with a large enough effect; inconclusive = small, poorly fitted or top-dose-only effect; inactive = no such curve, though single readings can be large or run the other way; tested in mouse RAW 264.7 cells; note: nearly all actives have a fitted effect of over 55% in size
Hits are given with their value; – = inactive; ? = inconclusive; · = not tested or not shown. Unless noted, calls come from the whole dose curve; as a rule, active = well fitted curve in the direction sought with a large enough effect; inconclusive = small, poorly fitted or top-dose-only effect, or another doubt; inactive = no such curve, though single readings can be large; an effect the other way counts as inactive or inconclusive.

SMILES	Rab9 promoter act	ELG1 genotox	FLuc modulator	NPC1 promoter act	SMN2 splice enh	uPA generation
Cc1ccc(/C=N/NC(=O)c2cccc(NC(=O)c3ccccc3C)c2)o1	–	–	?	–	·	–
CCCCCC/C(C)=C1/SC(=S)NC1=O	–	–	–	–	–	–
CCn1c(NC(=O)c2ccccc2)nc2ccccc21	?	–	17µM	–	·	–
O=C(O)Cn1ncc2ccccc2c1=O	–	–	–	–	·	–
CCOC(=O)C1(Cc2cccc(OC)c2)CCCN(C(=O)c2cc(CC(C)C)[nH]n2)C1 (stereo not given)	3.5µM	?	21µM	?	·	–
N/C(=N\OC(=O)c1ccc2ccccc2c1)c1ccccn1	?	0.58µM	0.15µM	?	?	–
COc1ccc(-n2c(=O)c3ccc(C(=O)NCc4ccc(C)cc4)cc3n(Cc3ccc(F)cc3Cl)c2=O)cc1	·	·	–	·	–	·
Cc1c(C(=O)Nc2ccc(Cl)cn2)oc2ccccc12	–	?	–	–	?	–
CCc1ccc(-n2nc3ccc(NC(=O)c4ccc5c(c4)OCO5)cc3n2)cc1	–	–	–	–	–	–
COc1ccc(-c2onc(C)c2C)cc1S(=O)(=O)N1CCN(c2ccc(Cl)cc2)CC1	·	·	–	·	·	·
Cn1c(SCC(=O)NCCN2C(=O)CSC2=O)nnc1-c1ccccc1	–	–	–	–	–	–
O=C1OC(c2ccc3c(c2)OCO3)N(C(=O)c2ccc(Cl)c(Cl)c2)c2ccccc21 (stereo not given)	3.2µM	?	–	?	13µM	–
CC(C)c1ccc(-c2cc(C(=O)N3N=C(C(F)F)CC3(O)C(F)F)c3ccccc3n2)cc1 (stereo not given)	?	?	1.5µM	?	?	·
CNC(=O)c1ccccc1-c1cn(C)c2ccccc2c1=O	–	–	–	–	–	–
Cc1ccc(-n2ncc3c(NNC(=O)c4ccco4)ncnc32)cc1C	–	–	?	–	·	–
Cc1ccccc1-c1nc2cc(Cl)ccc2o1	?	?	2.1µM	?	·	–
CCc1ccccc1NC(=O)CN1C(=O)CCc2cc(S(=O)(=O)N3CCCCC3)ccc21	·	·	–	·	·	·
Cc1ccc(-n2[nH]c(C)c(/C=N/Nc3ccc([N+](=O)[O-])cc3[N+](=O)[O-])c2=O)cc1C	–	–	13µM	–	–	–
Cc1c([N+](=O)[O-])c(C(=O)Sc2ccc(Br)cc2)nn1C	–	–	17µM	–	·	–
O=c1nc2c(-c3ccccc3F)n[nH]n2c2ccccc12	4µM	?	13µM	?	22µM	–
Brc1ccc(-c2csc(/N=C/N3CCOCC3)n2)cc1	?	18.4µM	15.1µM	?	–	–
N#Cc1ccccc1NC(=O)c1ccc(-c2ccccc2Cl)o1	?	?	?	3.98µM	?	–
CCOc1ccc(S(=O)(=O)NCCc2csc(-c3ccc(Cl)cc3)n2)cc1	·	·	–	·	·	·
O=C(O)COn1c(-c2ccc(Cl)cc2)nc2ccc(Cl)cc21	–	?	9.53µM	–	–	–
Cc1ccc(SCC(=O)c2ccc[nH]2)cc1	?	?	23.9µM	?	?	–
SMILES	Rab9 promoter act	ELG1 genotox	FLuc modulator	NPC1 promoter act	SMN2 splice enh	uPA generation
Brc1ccc(-c2nc3ccccc3s2)s1	1.6µM	?	1.1µM	?	14µM	–
Cc1ccc(NC(=O)CN2CCN(C3CCCCC3)C(=O)C2=O)cc1	·	·	–	·	·	·
Cc1ccccc1NC(=O)c1ccccc1NC(=O)c1ccccc1Cl	·	·	?	·	–	·
Cc1c(/C=N/NC(=O)c2ccccc2O)c2ccccn2c1C(=O)c1ccc(F)cc1	–	–	13µM	–	–	–
O=[N+]([O-])c1ccc(N/N=C/c2cccc(O)c2O)cc1	–	12µM	17µM	–	·	–
Cc1oc2ccc(O)c(CN3CCOCC3)c2c1C(=O)Nc1ccc(C(C)C)cc1	·	·	–	·	–	·
Nc1nc(CSc2ncccn2)nc(Nc2ccccc2)n1	4µM	?	24µM	4.5µM	14µM	–
CCc1ccc2oc(C(=O)Nc3nc(-c4ccc(F)cc4)ns3)c(C)c2c1	·	·	6.7µM	·	–	·
O=C(Nc1ccc(F)cc1)C1COc2ccccc2O1 (stereo not given)	–	–	?	–	·	–
N#C/C(=C\c1cccc(O)c1)c1nc2ccccc2o1	–	–	8.5µM	–	·	–
COc1ccc(CNC(=O)CCCCCn2c(=O)[nH]c3ccccc3c2=O)cc1	·	·	–	·	·	·
COC(=O)c1ccc(COc2ccc(/C=N/N3CCN(C)CC3)cc2)cc1	1.1µM	?	24µM	?	5.6µM	–
CCn1cc(S(=O)(=O)c2ccccc2)c(=O)c2cc(F)c(N3CCN(c4ccccc4)CC3)cc21	·	·	–	·	·	·
COc1ccc(-c2ncncc2-c2ccccc2)c(O)c1	–	–	–	–	·	–
Cc1ccc(OCC(=O)Nc2cccc3ccc(C)nc23)c(C)c1	·	·	–	·	–	·
Cc1cc(=O)[nH]c(SCn2nnc3ccccc3c2=O)n1	–	–	–	–	–	–
O=C(Nc1ccsc1C(=O)O)c1cccc(C(F)(F)F)c1	?	16µM	9.5µM	3.2µM	·	–
